This note sets out measurements from article PMC4336329 (PLoS ONE, 2015).

Structures are written as SMILES. Out of some 310,000 compounds screened, about 14,000 (4.5%) showed an effect of 50% or more. The effect is printed as a negative number. The full list was thinned out, with strong results kept by preference.
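Further: peak tail current of the secondary pulse compared with the same well before compound.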

Sequence of human ether-à-go-go-related gene (hERG) potassium channel (Q12809 whole entry, looked up): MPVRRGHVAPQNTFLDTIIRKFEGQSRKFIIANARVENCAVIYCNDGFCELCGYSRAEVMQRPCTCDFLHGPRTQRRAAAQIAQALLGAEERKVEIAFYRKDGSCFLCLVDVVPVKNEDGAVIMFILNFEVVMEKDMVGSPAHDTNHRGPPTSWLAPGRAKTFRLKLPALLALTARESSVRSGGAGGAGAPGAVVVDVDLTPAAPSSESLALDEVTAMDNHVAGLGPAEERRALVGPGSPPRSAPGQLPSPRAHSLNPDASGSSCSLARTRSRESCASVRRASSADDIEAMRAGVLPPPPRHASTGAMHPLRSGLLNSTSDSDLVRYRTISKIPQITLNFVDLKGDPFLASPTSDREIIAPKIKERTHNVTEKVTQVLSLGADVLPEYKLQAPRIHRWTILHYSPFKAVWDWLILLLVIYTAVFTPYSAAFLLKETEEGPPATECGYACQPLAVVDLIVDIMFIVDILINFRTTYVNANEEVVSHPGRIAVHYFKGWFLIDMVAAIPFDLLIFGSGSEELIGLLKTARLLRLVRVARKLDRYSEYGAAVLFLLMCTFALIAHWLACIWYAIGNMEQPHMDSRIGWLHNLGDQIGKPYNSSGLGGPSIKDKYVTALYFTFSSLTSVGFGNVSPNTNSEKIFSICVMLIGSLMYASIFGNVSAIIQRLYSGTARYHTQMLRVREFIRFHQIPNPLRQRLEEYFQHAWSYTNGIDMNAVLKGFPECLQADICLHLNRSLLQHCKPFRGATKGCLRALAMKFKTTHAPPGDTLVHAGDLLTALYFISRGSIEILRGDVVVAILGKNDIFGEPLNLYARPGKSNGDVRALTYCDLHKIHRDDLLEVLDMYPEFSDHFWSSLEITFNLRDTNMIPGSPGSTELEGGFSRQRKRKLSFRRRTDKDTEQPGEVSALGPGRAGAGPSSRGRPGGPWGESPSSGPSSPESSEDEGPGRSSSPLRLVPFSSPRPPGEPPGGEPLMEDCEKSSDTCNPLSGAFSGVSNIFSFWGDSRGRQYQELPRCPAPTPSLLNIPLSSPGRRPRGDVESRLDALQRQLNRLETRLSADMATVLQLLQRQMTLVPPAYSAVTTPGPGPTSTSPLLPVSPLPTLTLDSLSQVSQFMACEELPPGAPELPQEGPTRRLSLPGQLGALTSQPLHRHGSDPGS

The assay addresses human ether-à-go-go-related gene (hERG) potassium channel (human, UniProt Q12809). Nature of the assay: primary screen, population patch clamp on CHO cells stably expressing hERG; higher = less effect of the substance.
As to `Cc1ccc(C(=O)NCCCN2CCOCC2)cc1`, the “hERG current change (%, negative = inhibition) at 10uM” value was 3.81%.

In the case of `Cc1ccccc1NC(=O)N1CCN(c2ncccn2)CC1`, the “hERG current change (%, negative = inhibition) at 10uM” value is on record as 4.15%.

For the compound `O=C(c1ccccc1)N1CN2CN(C(=O)c3ccccc3)CC([N+](=O)[O-])(C2)C1`, the “hERG current change (%, negative = inhibition) at 10uM” value is reported as 21.8%.

With `Nc1nc(COC(=O)c2ccc3c(c2)OCCO3)nc(Nc2ccccc2)n1`, the “hERG current change (%, negative = inhibition) at 10uM” value is given as 10.2%.

As for `Oc1ccccc1Nc1ccccn1`, the “hERG current change (%, negative = inhibition) at 10uM” value was 6.88%.

For the compound `CCOC(=O)c1c(NC(=O)CSc2nnnn2-c2ccccc2)sc2c1CC(C)(C)NC2(C)C`, the “hERG current change (%, negative = inhibition) at 10uM” value is -64.3%.

On to `Cc1ccnc(NC(=O)c2cccc(S(=O)(=O)N3CCCc4ccccc43)c2)c1`, for which the “hERG current change (%, negative = inhibition) at 10uM” value was -1.95%.

Turning to `CCOC(=O)N1CCN(C(=O)/C(=C/c2ccc(Br)cc2)NC(=O)c2ccc(OC)cc2)CC1`, the “hERG current change (%, negative = inhibition) at 10uM” value is recorded as -78.2%.

`Cc1ccc(S(=O)(=O)N2CCCC2C(=O)N(C)Cc2cccs2)cc1` (stereo not shown): the “hERG current change (%, negative = inhibition) at 10uM” value is -19.9%.

Consider `COc1ccc2cc(C(=O)N3CCC(Cc4ccccc4)CC3)[nH]c2c1`, for which the “hERG current change (%, negative = inhibition) at 10uM” value turned out to be 25.5%.

With `COCC(=O)N(C)CC1CCCN(CCc2ccccc2OC)C1` (stereo not shown), the “hERG current change (%, negative = inhibition) at 10uM” value was 7.26%.

Regarding `Cc1ccc(C(=O)Nc2nnc(Cc3ccccc3)s2)cc1`, the “hERG current change (%, negative = inhibition) at 10uM” value is on record as 9.35%.

Consider `Cc1oc(-c2ccccc2F)nc1CN1CCC(C(=O)NC2CC2)CC1`, for which the “hERG current change (%, negative = inhibition) at 10uM” value is given as -34.3%.

As to `COc1cccc(C(=O)N(CN2CCCC2=O)c2cccc(Cl)c2)c1`, the “hERG current change (%, negative = inhibition) at 10uM” value is given as -25.4%.

For `COCCn1c(SCC(=O)Nc2cc(C(C)(C)C)nn2-c2ccccc2)nnc1-c1ccncc1`, the “hERG current change (%, negative = inhibition) at 10uM” value is recorded as -60%.

As to `COc1ccc(CN2CCN(C(C)C(=O)N3CCc4ccccc43)CC2)cc1OC` (stereo not shown), the “hERG current change (%, negative = inhibition) at 10uM” value was -74%.

`COc1ccc(NC(=S)NCc2ccc(F)cc2)c(OC)c1`: the “hERG current change (%, negative = inhibition) at 10uM” value is reported as 1.54%.

For the compound `COCCCNC(=O)c1sc2ncnc(N3CCc4ccccc4C3)c2c1C`, the “hERG current change (%, negative = inhibition) at 10uM” value was determined as -23.9%.

For `Brc1ccccc1-c1nc(-c2ccccc2)no1`, the “hERG current change (%, negative = inhibition) at 10uM” value is given as 5.04%.

As for `NC(=O)c1nc(C(=O)N2CCN(c3ccccc3)CC2)c2ccccc2n1`, the “hERG current change (%, negative = inhibition) at 10uM” value is given as 2.14%.

With `COc1ccc(OCCN2CCN(C(=O)c3ccc(OC)c(OC)c3)CC2)cc1`, the “hERG current change (%, negative = inhibition) at 10uM” value is reported as -58.8%.

`O=C(C1CCCN(S(=O)(=O)c2ccc(Cl)cc2)C1)N1CCCC1` (stereo not shown): the “hERG current change (%, negative = inhibition) at 10uM” value is -19%.
